Laboratory results published in PubChem BioAssay (NCI).
Values joined by “and” are separate entries in the source; they are usually repeats but may differ in a detail not shown here. Equal values may be shown once. This is part of a sample that, as a whole, favours compounds with a hit. Of some 83,000 tested, about 20% had one in any assay.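 Cells were grown in 96-well plates and exposed to the test compound at a single concentration for 48 hours; results are reported as percent growth, with values below 10 considered active.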 Active and inactive are the calls of the source.

test system: MDA-MB-468 breast; test: NCI-60 one-dose screen, 48 h (100 = growth as untreated, 0 = no growth, -100 = all killed); settings: 10 µM unless noted

Row | SMILES | growth
1 | CN(C)CCCNc1c2ccccc2nc2c1oc1ccc(Cl)cc12 | 5.14% (active)
2 | O=C(/C=C/c1ccc(F)cc1)c1ccc(O)cc1 | 83% (inactive)
3 | COc1ccc(CCN2C(=O)CCSC2=S)cc1 | 10.7% (inactive)
4 | CCCC1OC(c2ccco2)OCC1CC (stereo not given) | 118% (inactive)
5 | O=C(CCCOc1ccc(Br)cc1)Nc1ncc(Cc2ccc(F)cc2)s1 | 57% (inactive)
6 | ClC/C=C/CSc1ncnc2nc[nH]c12 | 103% (inactive) and 127% (inactive)
7 | COc1cc(/C=C\c2cc(/C=C\c3ccc(O)c(OC)c3)n(C(=O)Nc3ccc(C(F)(F)F)cc3)n2)ccc1O | 43.8% (inactive)
8 | COc1cc(/C=C/C(=O)c2ccc(C)cc2)ccc1Oc1nc(NCCO)nc(N2CCOCC2)n1 | 27.2% (inactive)
9 | Cc1oc(-c2ccc(Cl)cc2)nc1/C=C/C(=O)c1ccccc1 | 95% (inactive)
10 | O=C(/C=C/c1ccc2c(c1)OCO2)c1c(O)c2ccccc2oc1=O | 133% (inactive)
11 | O=C(Nc1cccc([N+](=O)[O-])c1)c1cccc(C(=O)Nc2cccc([N+](=O)[O-])c2)c1 | 67.1% (inactive)
12 | CCN1C(=S)N(CC)C2C1NC(=S)N2/N=C/C=C/c1ccccc1 (stereo not given) | 2.3% (active)
13 | OC(CSc1ccccc1)CN1CCN(c2cccc(Cl)c2)CC1 (stereo not given) | 96.8% (inactive)
14 | CCCCNC(=O)Oc1ccc(/C(=C(\C)c2ccc(Cl)cc2)c2ccc(OCCN(CC)CC)cc2)cc1 | 71.8% (inactive)
15 | C=CCN(C)S(=O)(=O)/N=C1\NC(=O)NC1=C(Cl)Cl | 28.7% (inactive)
